# Results filed as inconclusive are left out. Calls of active or inactive are those of the source. The calls were made as follows, unless noted: active = hit-call score of the fitted dose curve at least 0.9, where 1 is the maximum; inactive = score below 0.9.
# Assays:
# [1] = read-out: Nuclear factor erythroid 2-related factor 2 (Homo sapiens) (UniProt Q16236); assay: LTEA_HepaRG_NFE2L2: Life Technologies and Expression Analysis (LTEA) Assay for Nuclear factor erythroid 2-related factor 2 (NFE2L2) Transcription Factor using HepaRG (AID 2283527); settings: mRNA level, 48 h; actives raise or lower the signal;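 as to outcome: TaqMan qRT-PCR transcript level normalised to ACTB GAPDH and POLR2A housekeeping genes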
# Outline: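 HepaRG, 48 h dosing, 8-pt half-log series from 100 uM in 0.5% DMSO, duplicates. Read-out: NFE2L2 mRNA by qRT-PCR (ACTB/GAPDH/POLR2A normalization). Bidirectional curve fit vs DMSO baseline.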
# [2] = read-out: succinate dehydrogenase complex iron sulfur subunit B (SDHB), SDHB (gene 6390); assay: LTEA_HepaRG_SDHB: Life Technologies and Expression Analysis (LTEA) Assay for succinate dehydrogenase complex iron sulfur subunit B (SDHB) using HepaRG (AID 2283528); settings: mRNA level, 48 h; actives raise or lower the signal
# Outline: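 HepaRG, 48 h exposure, 8-pt half-log series from 100 uM in 0.5% DMSO, duplicates. Readout: SDHB mRNA by Fluidigm qRT-PCR vs housekeeping genes; bidirectional fit relative to DMSO.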
# [3] = read-out: Signal transducer and activator of transcription 3 (Homo sapiens) (UniProt P40763); assay: LTEA_HepaRG_STAT3: Life Technologies and Expression Analysis (LTEA) Assay for Signal transducer and activator of transcription (STAT3) using HepaRG (AID 2283529); settings: mRNA level, 48 h; actives raise or lower the signal
# Outline: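 HepaRG, 48 h exposure, 8-pt half-log series (top 100 uM), 0.5% DMSO vehicle, duplicates. Readout: STAT3 transcript by Fluidigm qRT-PCR, housekeeping-normalized; bidirectional fit vs DMSO baseline.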
# [4] = read-out: solute carrier (SLCO1B1), SLCO1B1 (gene 10599); assay: LTEA_HepaRG_SLCO1B1: Life Technologies and Expression Analysis (LTEA) Assay for solute carrier (SLCO1B1) using HepaRG (AID 2283530); settings: mRNA level, 48 h; actives raise or lower the signal
# Outline: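 Gain or loss of SLCO1B1 mRNA is fitted against the 0.5% DMSO vehicle in human HepaRG liver cells treated 48 h at up to 100 uM in half-log steps. Expression comes from qRT-PCR normalized to endogenous controls.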
# [5] = read-out: sulfotransferase 2A1 (SULT2A1), SULT2A1 (gene 6822); assay: LTEA_HepaRG_SULT2A1: Life Technologies and Expression Analysis (LTEA) Assay for sulfotransferase 2A1 (SULT2A1) using HepaRG (AID 2283531); settings: mRNA level, 48 h; actives raise or lower the signal
# Outline: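 Cells were plated and cultured 48 h, switched to serum-free induction medium, then dosed in duplicate for 48 h (8 concentrations, max 100 uM). RNA was isolated and SULT2A1 expression measured by qRT-PCR; gain or loss of signal fitted relative to DMSO.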
# [6] = read-out: Transforming Growth Factor (TGFA), TGFA (gene 7039); assay: LTEA_HepaRG_TGFA: Life Technologies and Expression Analysis (LTEA) Assay for Transforming Growth Factor (TGFA) using HepaRG (AID 2283532); settings: mRNA level, 48 h; actives raise or lower the signal
# Outline: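 qRT-PCR read-out of TGFA transcript, normalized to three housekeeping genes, fitted bidirectionally against 0.5% DMSO baseline. Human HepaRG cultures received chemicals for 48 h at eight half-log concentrations, top 100 uM.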
# [7] = read-out: Transforming Growth Factor (TGFB1), TGFB1 (gene 7040); assay: LTEA_HepaRG_TGFB1: Life Technologies and Expression Analysis (LTEA) Assay for Transforming Growth Factor (TGFB1) Transporter using HepaRG (AID 2283533); settings: mRNA level, 48 h; actives raise or lower the signal
# Outline: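 Expression change of TGFB1 in human HepaRG cells is measured after a 48 h chemical exposure, up to 100 uM in 0.5% DMSO vehicle. Curves are fitted in both directions relative to the DMSO baseline.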
# [8] = read-out: TIMP1, TIMP1 (gene 7076); assay: LTEA_HepaRG_TIMP1: Life Technologies and Expression Analysis (LTEA) Assay for TIMP1 using HepaRG (AID 2283534); settings: mRNA level, 48 h; actives raise or lower the signal
# Outline: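 We dosed human liver HepaRG cultures for 48 hours with up to 100 uM test chemical and measured TIMP1 expression by qRT-PCR. Activity in either direction is fitted relative to the 0.5% DMSO vehicle.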
# [9] = read-out: Tumor necrosis factor receptor 1 (TNFRSF1A), TNFRSF1A (gene 7132); assay: LTEA_HepaRG_TNFRSF1A: Life Technologies and Expression Analysis (LTEA) Assay for Tumor necrosis factor receptor 1 (TNFRSF1A) using HepaRG (AID 2283535); settings: mRNA level, 48 h; actives raise or lower the signal
# Outline: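 Expression of TNFRSF1A in human HepaRG liver cells was measured by qRT-PCR 48 h after chemical dosing (maximum 100 uM). Bidirectional curve fitting used 0.5% DMSO as baseline.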
# [10] = read-out: Thyroid Hormone Responsive (THRSP), THRSP (gene 7069); assay: LTEA_HepaRG_THRSP: Life Technologies and Expression Analysis (LTEA) Assay for Thyroid Hormone Responsive (THRSP) using HepaRG (AID 2283536); settings: mRNA level, 48 h; actives raise or lower the signal
# Outline: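 qRT-PCR read-out (Fluidigm TaqMan), housekeeping-normalized (ACTB/GAPDH/POLR2A). HepaRG, 48 h chemical exposure, 8-pt half-log series from 100 uM in 0.5% DMSO, duplicates. Bidirectional curve fit vs 0.5% DMSO baseline.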
# [11] = read-out: Cellular tumor antigen p53 (Homo sapiens) (UniProt P04637); assay: LTEA_HepaRG_TP53: Life Technologies and Expression Analysis (LTEA) Assay for Tumor Protein P53 (TP53) using HepaRG (AID 2283537); settings: mRNA level, 48 h; actives raise or lower the signal
# Outline: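 HepaRG, 48 h exposure, top 100 uM, half-log 8-point, 0.5% DMSO vehicle, duplicates. Read: TP53 mRNA by TaqMan qRT-PCR, normalised to ACTB/GAPDH/POLR2A; bidirectional fit vs DMSO.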
# [12] = read-out: UDP glucuronosyltransferase (UGT1A1), UGT1A1 (gene 54658); assay: LTEA_HepaRG_UGT1A1: Life Technologies and Expression Analysis (LTEA) Assay for UDP glucuronosyltransferase (UGT1A1) using HepaRG (AID 2283538); settings: mRNA level, 48 h; actives raise or lower the signal
# Outline: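 Cells are plated, cultured 48 h, switched to serum-free induction medium, then dosed 48 h at eight concentrations (max 100 uM, 0.5% DMSO). RNA is isolated and UGT1A1 expression measured by qRT-PCR; changes versus DMSO are fitted in both directions.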
# [13] = read-out: UDP glucuronosyltransferase (UGT1A6), UGT1A6 (gene 54578); assay: LTEA_HepaRG_UGT1A6: Life Technologies and Expression Analysis (LTEA) Assay for UDP glucuronosyltransferase (UGT1A6) using HepaRG (AID 2283539); settings: mRNA level, 48 h; actives raise or lower the signal
# Outline: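 Endpoint is UGT1A6 transcript induction or loss in a human liver cell line, quantified by TaqMan qRT-PCR 48 h after dosing. Concentrations ran from 100 uM downward in half-log steps in 0.5% DMSO; activity was fitted in both directions versus vehicle.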
# [14] = LTEA_HepaRG_LDH_cytotoxicity: Cytotoxicity Assessment in the Life Technologies and Expression Analysis (LTEA) Assay (AID 2283563; active = hit-call score of the fitted dose curve at least 0.9, where 1 is the maximum;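 as to AC50: LDH activity released into spent culture medium as a marker of cell death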)
# Outline: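 Human HepaRG hepatic cells are treated with test chemicals for 48 h at up to 100 uM in 0.5% DMSO. Cytotoxicity is scored from medium LDH against the vehicle control.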
# [15] = TOX21_p53_BLA_p2_viability: Viability Assessment in the Tox21 HCT-116 p53 Agonism Beta-lactamase Assay, Phase 2 (AID 2283591; active = hit-call score of the fitted dose curve at least 0.9, where 1 is the maximum;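 also: compound exposure lasted 16 h at 37 °C; actives lower the ATP signal meaning cytotoxicity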)
# Outline: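 HCT116 p53-bla cells, 4000/well, dosed after 5 h plating (217-fold dilution of DMSO stocks) and incubated 16 h at 37C. Viability taken as cellular ATP by CellTiter-Glo luminescence after 30 min RT; signal loss marks cytotoxicity.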
# [16] = target: Cellular tumor antigen p53 (Homo sapiens) (UniProt P04637); assay: TOX21_p53_BLA_p3_ratio: Tox21 HCT-116 p53 Agonism Beta-lactamase Assay, Ratio, Phase 3 (AID 2283596; active = hit-call score of the fitted dose curve at least 0.9, where 1 is the maximum)
# Sequence of Cellular tumor antigen p53 (Homo sapiens) (P04637 whole entry, looked up): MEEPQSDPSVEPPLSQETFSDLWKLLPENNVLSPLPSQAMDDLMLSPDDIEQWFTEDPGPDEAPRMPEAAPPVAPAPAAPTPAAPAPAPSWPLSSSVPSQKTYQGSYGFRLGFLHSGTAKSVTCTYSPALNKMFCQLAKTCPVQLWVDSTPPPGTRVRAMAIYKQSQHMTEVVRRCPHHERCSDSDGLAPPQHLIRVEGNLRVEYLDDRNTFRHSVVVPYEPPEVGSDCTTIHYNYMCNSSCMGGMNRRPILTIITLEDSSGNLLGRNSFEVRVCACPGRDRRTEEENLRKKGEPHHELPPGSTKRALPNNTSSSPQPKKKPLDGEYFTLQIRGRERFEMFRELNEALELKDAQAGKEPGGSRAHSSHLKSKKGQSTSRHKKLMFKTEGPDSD
# Outline: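 Cells were seeded at 4000/well, rested 5 h at 37C, then dosed with DMSO compound solutions (217-fold dilution) for 16 h. CCF4-AM substrate was loaded for 2 h at room temperature, and the 460/530 nm emission ratio was fitted for gain of signal versus DMSO.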
# [17] = read-out: X-box binding protein 1 (XBP1), XBP1 (gene 7494); assay: LTEA_HepaRG_XBP1: Life Technologies and Expression Analysis (LTEA) Assay for X-box binding protein 1 (XBP1) using HepaRG (AID 2283540); settings: mRNA level, 48 h; actives raise or lower the signal
# Outline: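 Human HepaRG monolayers receive test chemical for 48 h across an eight-point half-log series starting at 100 uM. XBP1 mRNA gain or loss is scored against DMSO by qRT-PCR.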
# [18] = ATG_XTT_Cytotoxicity: Cytotoxicity Assessment in the Attagene TRANS-FACTORIAL HepG2 Assay (AID 2283584; active = hit-call score of the fitted dose curve at least 0.9, where 1 is the maximum)
# Outline: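 Transfect HepG2 with GAL4-UAS reporter units, dose compound, incubate 24 h, then measure viable cell number by XTT. Fit concentration response against DMSO baseline.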
# [19] = target: Cellular tumor antigen p53 (Homo sapiens) (UniProt P04637); assay: TOX21_p53_BLA_p2_ratio: Tox21 HCT-116 p53 Agonism Beta-lactamase Assay, Ratio, Phase 2 (AID 2283592; active = hit-call score of the fitted dose curve at least 0.9, where 1 is the maximum)
# Outline: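 Cleaved-to-uncleaved substrate ratio (460 vs 530 nm) measured in HCT116 cells with an inducible beta-lactamase reporter linked to p53 activity. Compounds incubated 16 h at 37C before 2 h room-temperature CCF4-AM loading.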
# Sequence of Signal transducer and activator of transcription 3 (Homo sapiens) (P40763 whole entry, looked up): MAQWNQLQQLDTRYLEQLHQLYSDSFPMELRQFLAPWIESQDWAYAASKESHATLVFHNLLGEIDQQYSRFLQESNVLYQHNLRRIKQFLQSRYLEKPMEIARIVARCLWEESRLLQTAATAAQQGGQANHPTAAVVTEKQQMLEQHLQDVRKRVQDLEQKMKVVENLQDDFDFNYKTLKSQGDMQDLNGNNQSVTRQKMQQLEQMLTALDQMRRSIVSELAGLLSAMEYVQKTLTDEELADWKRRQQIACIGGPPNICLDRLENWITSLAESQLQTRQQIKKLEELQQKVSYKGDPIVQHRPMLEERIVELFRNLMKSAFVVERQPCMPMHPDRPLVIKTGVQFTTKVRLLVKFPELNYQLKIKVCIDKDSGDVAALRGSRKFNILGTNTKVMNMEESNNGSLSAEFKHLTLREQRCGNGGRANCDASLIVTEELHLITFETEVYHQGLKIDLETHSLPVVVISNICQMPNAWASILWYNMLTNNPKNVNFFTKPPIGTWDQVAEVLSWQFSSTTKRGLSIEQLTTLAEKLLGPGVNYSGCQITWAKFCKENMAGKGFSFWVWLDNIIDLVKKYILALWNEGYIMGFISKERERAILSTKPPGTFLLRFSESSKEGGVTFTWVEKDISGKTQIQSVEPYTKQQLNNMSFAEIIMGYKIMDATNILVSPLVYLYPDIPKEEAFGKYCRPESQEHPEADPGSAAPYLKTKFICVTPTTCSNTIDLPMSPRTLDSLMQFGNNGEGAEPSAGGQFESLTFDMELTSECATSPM
# Sequence of Nuclear factor erythroid 2-related factor 2 (Homo sapiens) (Q16236 whole entry, looked up): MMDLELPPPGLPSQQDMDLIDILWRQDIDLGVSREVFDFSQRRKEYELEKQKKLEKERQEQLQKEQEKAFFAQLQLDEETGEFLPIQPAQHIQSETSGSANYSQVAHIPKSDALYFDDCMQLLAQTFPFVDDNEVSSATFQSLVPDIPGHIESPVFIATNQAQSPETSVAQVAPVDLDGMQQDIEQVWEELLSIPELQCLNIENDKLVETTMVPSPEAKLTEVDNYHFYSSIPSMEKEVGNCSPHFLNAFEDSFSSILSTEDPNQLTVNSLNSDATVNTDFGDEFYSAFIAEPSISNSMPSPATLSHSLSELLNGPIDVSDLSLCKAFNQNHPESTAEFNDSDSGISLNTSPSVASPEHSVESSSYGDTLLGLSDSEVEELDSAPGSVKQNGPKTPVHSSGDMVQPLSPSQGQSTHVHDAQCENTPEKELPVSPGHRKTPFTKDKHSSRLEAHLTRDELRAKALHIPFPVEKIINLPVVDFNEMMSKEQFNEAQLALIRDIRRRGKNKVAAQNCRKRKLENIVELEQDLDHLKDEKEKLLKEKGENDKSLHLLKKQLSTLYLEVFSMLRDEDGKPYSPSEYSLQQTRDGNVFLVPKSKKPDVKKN
smiles,measurement,setting,value
NC(=O)N(O)[C@@H]1C=C[C@H](Oc2cccc(Oc3ccc(F)cc3)c2)C1,AC50,[1],81.9 µM (active)
same,outcome,[2],inactive
same,outcome,[3],inactive
same,AC50,[4],86.1 µM (active)
same,AC50,[5],76.5 µM (active)
same,AC50,[6],76.2 µM (active)
same,AC50,[7],72.4 µM (active)
same,outcome,[8],inactive
same,outcome,[9],inactive
same,outcome,[10],inactive
same,AC50,[11],50 µM (active)
same,AC50,[12],75.5 µM (active)
same,AC50,[13],75.8 µM (active)
same,AC50,[14],73.5 µM (active)
same,outcome,[15],inactive
same,outcome,[16],inactive
OCCC(F)(F)C(F)(F)C(F)(F)C(F)(F)C(F)(F)C(F)(F)F,outcome,[1],inactive
same,outcome,[2],inactive
same,outcome,[3],inactive
same,outcome,[4],inactive
same,outcome,[6],inactive
same,outcome,[7],inactive
same,outcome,[8],inactive
same,outcome,[9],inactive
same,outcome,[10],inactive
same,outcome,[11],inactive
same,outcome,[12],inactive
same,outcome,[13],inactive
same,outcome,[17],inactive
same,outcome,[14],inactive
same,outcome,[18],inactive
CCCCCCCC(=O)O,AC50,[1],12.3 µM (active)
same,outcome,[2],inactive
same,outcome,[3],inactive
same,outcome,[4],inactive
same,outcome,[6],inactive
same,outcome,[7],inactive
same,outcome,[8],inactive
same,outcome,[9],inactive
same,outcome,[10],inactive
same,outcome,[11],inactive
same,outcome,[12],inactive
same,outcome,[13],inactive
same,outcome,[17],inactive
same,outcome,[14],inactive
same,outcome,[18],inactive
same,outcome,[15],inactive
same,outcome,[16],inactive
CCCCCCC(=O)O,outcome,[1],inactive
same,outcome,[2],inactive
same,outcome,[3],inactive
same,outcome,[4],inactive
same,outcome,[5],inactive
same,outcome,[6],inactive
same,outcome,[7],inactive
same,outcome,[8],inactive
same,outcome,[9],inactive
same,outcome,[10],inactive
same,outcome,[11],inactive
same,outcome,[12],inactive
same,outcome,[13],inactive
same,outcome,[17],inactive
same,outcome,[14],inactive
same,outcome,[18],inactive
same,outcome,[16],inactive
CCCCC(CC)COC(=O)CCCCC(=O)OCc1ccccc1 (stereo not drawn),outcome,[1],inactive
same,outcome,[2],inactive
same,outcome,[3],inactive
same,outcome,[4],inactive
same,outcome,[6],inactive
same,outcome,[7],inactive
same,outcome,[8],inactive
same,outcome,[9],inactive
same,outcome,[10],inactive
same,outcome,[11],inactive
same,outcome,[12],inactive
same,outcome,[13],inactive
same,outcome,[17],inactive
same,outcome,[14],inactive
same,outcome,[18],inactive
same,outcome,[15],inactive
same,outcome,[16],inactive
COCC(C)O (stereo not drawn),outcome,[1],inactive
same,outcome,[2],inactive
same,outcome,[3],inactive
same,outcome,[4],inactive
same,outcome,[5],inactive
same,outcome,[6],inactive
same,outcome,[7],inactive
same,outcome,[8],inactive
same,outcome,[9],inactive
same,outcome,[10],inactive
same,outcome,[11],inactive
same,outcome,[12],inactive
same,outcome,[13],inactive
same,outcome,[14],inactive
same,outcome,[18],inactive
same,outcome,[19],inactive
same,outcome,[16],inactive
CCCCCCCCCCCCCCCS(=O)(=O)Oc1ccccc1,outcome,[1],inactive
same,outcome,[2],inactive
same,outcome,[3],inactive
same,outcome,[4],inactive
same,outcome,[6],inactive
same,outcome,[7],inactive
same,outcome,[8],inactive
same,outcome,[9],inactive
same,outcome,[10],inactive
same,outcome,[11],inactive
same,AC50,[12],8.01 µM (active)
same,outcome,[13],inactive
same,outcome,[17],inactive
same,outcome,[14],inactive
same,outcome,[18],inactive
same,outcome,[15],inactive
OCCC(F)(F)C(F)(F)C(F)(F)C(F)(F)C(F)(F)C(F)(F)C(F)(F)C(F)(F)F,outcome,[1],inactive
same,outcome,[2],inactive
same,outcome,[3],inactive
same,outcome,[4],inactive
same,outcome,[5],inactive
same,outcome,[6],inactive
same,outcome,[7],inactive
same,outcome,[8],inactive
same,outcome,[9],inactive
same,outcome,[10],inactive
same,outcome,[11],inactive
same,outcome,[12],inactive
same,outcome,[13],inactive
same,outcome,[14],inactive
same,outcome,[18],inactive
same,outcome,[15],inactive
same,outcome,[19],inactive
same,outcome,[16],inactive

# Source: PubChem BioAssay (EPA / NIEHS)
